Bioassay records deposited in PubChem by several laboratories.
p97 ATPase inh: inhibitors of human p97 ATPase, primary screen, biochemical; Transitional endoplasmic reticulum ATPase (Homo sapiens), P55072; recombinant p97 ATPase, Kinase-Glo ATP luminescence, 3 h; inhibition, % at 8 µM; 220,000 tested, 0.42% active; AID 1481, 2009; in the data active = inhibition above about 15%;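 also: 0% = DMSO vehicle and 100% = wells lacking enzyme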
UBC9 SUMO inh: inhibitors of in vitro SUMOylation cascade, primary screen, biochemical, HTRF, uHTS. inhibition, % at 35 µM. AID 2006, 2009. 290,000 tested, 0.36% active. SUMO-conjugating enzyme UBC9 (Homo sapiens), P63279. HTRF SUMOylation assay, SAE1/SAE2 + UBC9; in the data active = inhibition above about 50%, passing the limit was not always enough
PERK inhibitor: block of dimerizer-induced PERK translation repression, primary screen, PERK inhibitor project, CHO PERK-DD cells, SEAP luminescence, HTS; CHO PERK-DD fusion, SEAP luminescence translation reporter; AID 1416, 2008; inhibition, % at 5.6 µM; 220,000 tested, 0.17% active; Eukaryotic translation initiation factor 2-alpha kinase 3 (Homo sapiens), Q9NZJ5;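 active = inhibition above the mean inhibition of all tested compounds plus 3 SD, set separately per screening campaign, cut at about 2.9% in these data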;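 also: PERK kinase domain activated by AP20187 dimerizer at 100 nM; 0% = DMSO with dimerizer and 100% = rapamycin at 8.4 µM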
Target sequence (Q9NZJ5 whole entry, looked up, the tested form may be a part): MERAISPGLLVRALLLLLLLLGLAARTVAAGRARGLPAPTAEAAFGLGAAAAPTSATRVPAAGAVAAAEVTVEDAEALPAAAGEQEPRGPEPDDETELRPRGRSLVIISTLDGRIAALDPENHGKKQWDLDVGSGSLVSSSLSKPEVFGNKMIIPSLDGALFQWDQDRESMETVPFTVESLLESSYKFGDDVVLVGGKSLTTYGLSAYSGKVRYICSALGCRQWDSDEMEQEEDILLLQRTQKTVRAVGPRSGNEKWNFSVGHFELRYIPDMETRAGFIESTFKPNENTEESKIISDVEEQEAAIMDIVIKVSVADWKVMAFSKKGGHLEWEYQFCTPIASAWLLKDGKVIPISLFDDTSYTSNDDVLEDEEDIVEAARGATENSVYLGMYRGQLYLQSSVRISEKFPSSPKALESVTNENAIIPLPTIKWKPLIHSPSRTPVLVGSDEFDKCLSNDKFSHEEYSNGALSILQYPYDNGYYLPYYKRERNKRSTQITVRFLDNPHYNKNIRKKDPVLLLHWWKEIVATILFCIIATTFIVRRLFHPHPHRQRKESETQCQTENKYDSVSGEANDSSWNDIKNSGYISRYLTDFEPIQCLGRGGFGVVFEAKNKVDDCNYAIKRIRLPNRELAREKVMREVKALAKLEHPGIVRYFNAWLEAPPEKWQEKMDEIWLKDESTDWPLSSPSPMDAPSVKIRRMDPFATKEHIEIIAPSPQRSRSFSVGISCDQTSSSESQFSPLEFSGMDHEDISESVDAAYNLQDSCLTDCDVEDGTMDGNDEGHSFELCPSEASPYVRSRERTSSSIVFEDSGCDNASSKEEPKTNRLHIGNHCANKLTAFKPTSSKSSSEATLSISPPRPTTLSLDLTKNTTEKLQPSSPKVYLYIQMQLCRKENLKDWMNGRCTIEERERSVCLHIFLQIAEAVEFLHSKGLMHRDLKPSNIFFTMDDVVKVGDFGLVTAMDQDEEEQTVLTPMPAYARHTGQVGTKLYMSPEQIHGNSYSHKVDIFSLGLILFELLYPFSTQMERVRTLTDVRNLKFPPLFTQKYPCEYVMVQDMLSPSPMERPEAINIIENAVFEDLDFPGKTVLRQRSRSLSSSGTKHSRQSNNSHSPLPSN
Redox H2O2 prof: compounds producing H2O2 with reducing agent – biochemical, NIH compound library profiling, artefact control for MLSCN library redox annotation, primary screen | DTT-dependent redox cycling H2O2, phenol red/HRP absorbance; 100% = 100 µM peroxide control, 0% = buffer | activation, % at 10 µM | 200,000 tested, 0.03% active | AID 878, 2007;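 active = activation of at least 50% relative to the plate's high and low controls in the primary single-dose screen; inactive = activation below 50%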;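 also: compound incubated with DTT at 0.8 mM final as the reducing agent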
p97 inh conf: p97 ATPase inhibitors, retest, confirmation, biochemical | shares compounds with p97 ATPase inh | recombinant p97 ATPase, Kinase-Glo ATP luminescence | 760 tested, 44% active | inhibition, % at 8 µM;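 active = percent inhibition of p97 ATPase above a set limit, the primary screen's mean plus 3 SD, cut at about 15% in these data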;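 also: 0% = DMSO wells and 100% = wells lacking p97 protein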
* hit, by the source's call; x = not tested or not shown. Sampled rows, rich in hits. Any-hit rate of the full collection: about 0.69%.

SMILES | p97 ATPase inh | UBC9 SUMO inh | PERK inhibitor | Redox H2O2 prof | p97 inh conf
CCc1cccc(NC(=O)C2CCCN(S(=O)(=O)c3c(C)[nH]c(=O)[nH]c3=O)C2)c1 (stereo not given) | 23* | -2 | 0 | 0 | 9
Cc1cccc(NC(=O)c2sc(NC(=O)c3ccco3)c(C#N)c2C)c1C | 16* | 26 | 1 | 0 | 10
CN(C)c1ccc(CNC(=O)CN(C)S(=O)(=O)c2ccc3c(c2)c(=O)n(C)c(=O)n3C)cc1 | x | 9 | x | x | x
COc1ccc(S(=O)(=O)Nc2nc3c(s2)C(=O)CC(C)(C)C3)cc1 | x | -9 | x | x | x
CCN(CC(=O)N1CCC(C(N)=O)CC1)S(=O)(=O)c1ccc(Cl)cc1 | x | 17 | x | x | x
COC(=O)c1ccccc1NC(=S)NC(=O)c1ccccc1 | 26* | 10 | 1 | 2 | 21*
O=c1[nH][nH]c(-c2ccccc2)c1C=Nc1ccc(Cl)cc1 | 3 | 16 | 1 | 4 | x
CC/C(=C\C(=O)c1ccncc1)Nc1ccc(O)cc1 | 21* | 14 | 0 | 6 | 8
CC(=O)N1CCN(S(=O)(=O)c2c(C)n(C)c(=O)n(C)c2=O)CC1 | x | 13 | x | x | x
CCC(=O)NNc1nc2c(C)cc(C)cc2s1 | 15* | 9 | 0 | -9 | 6
COc1ccc(S(=O)(=O)N(CC(=O)NCC2CCCO2)Cc2ccccc2)cc1 (stereo not given) | x | 13 | x | x | x
N#C/C(=C\c1c[nH]c2ccccc12)C(N)=O | 7 | 10 | 1 | x | x
CSCC[C@H](NC(=O)Cc1c(C)c2cc3c4c(oc3cc2oc1=O)CCCC4)C(=O)O | x | 28 | x | x | x
O=c1c2c3nc4ccccc4nc3n(Cc3ccccc3)c2ncn1Cc1ccco1 | 16* | 30 | 0 | 2 | 34*
S=C(Nc1ccc2nsnc2c1)NC1CCCCC1 | 15* | 94 | 0 | -1 | 6
CC(C)(C)c1cc(C(=O)N/N=C/c2ccco2)n[nH]1 | -4 | -4 | 0 | 0 | x
Cc1cc(/C=N/NC(N)=S)c(O)c(/C=N/NC(N)=S)c1 | 19* | 35 | 2 | x | 20*
Oc1ccc(NC(=S)N=Nc2c(O)[nH]c3ccc(Br)cc23)cc1 | 21* | -76 | 0 | 0 | 21*
O=C(/C=C/c1ccco1)Nc1cccc(C(=O)Nc2ccccc2C(=O)O)c1 | 46* | 48 | 2 | x | 30*
O=C(NNC(=O)c1ccc(-c2ccccc2)cc1)Nc1ccccc1F | x | 3 | x | x | x
Cn1cc([N+](=O)[O-])c(C(=O)Nc2nccs2)n1 | 17* | 13 | 1 | -1 | 7
COC(=O)CC1Sc2ccccc2NC1=O (stereo not given) | 16* | 2 | 1 | 1 | 5
COc1cccc(C(=O)NCc2ccc3c(c2)cc(C)n3C)c1 | 20* | -5 | 0 | -9 | 8
CCC(=O)NCc1c(Cl)cccc1-n1cccc1 | 3 | -5 | 1 | 2 | x
Cc1nn(CCOc2cccc(Cl)c2)c(C)c1[N+](=O)[O-] | x | 5 | x | x | x
SMILES | p97 ATPase inh | UBC9 SUMO inh | PERK inhibitor | Redox H2O2 prof | p97 inh conf
O=C(CSc1ccsc1[N+](=O)[O-])N1CCN(c2ccccn2)CC1 | 18* | 17 | 0 | 0 | 8
Cc1ccccc1C(=O)N=c1c(C#N)cc2c(=O)n3cccc(C)c3nc2n1Cc1ccco1 | 3 | 22 | 0 | 1 | x
CCOC(=O)CNC(=O)c1ccc2[nH]c3ccccc3c2c1 | 15* | 8 | 0 | 0 | 11
Cc1[nH][nH]c(=O)c1C(c1c(C)[nH][nH]c1=O)c1cn(Cc2ccccc2Cl)c2ccccc12 | 20* | 70* | 0 | 1 | 20*
NNc1nc2c(-c3ccc(Cl)cc3)nnn2c2ccccc12 | 2 | 20 | 0 | -2 | x
COc1cc(/C=N/N=C2/C(=O)Nc3ccccc32)ccc1O | 1 | 3 | 1 | 1 | x
CCOc1ccc(/C=N/NS(=O)(=O)c2ccc(C)cc2)cc1OC | x | -3 | x | x | x
O=C(Nc1ccc(Cl)cc1)C1CC2CCCC(C1)C2=O (stereo not given) | -4 | -4 | 0 | 0 | x
CC(C)CN(C(=O)COc1cccc(-n2cnnn2)c1)C1CCS(=O)(=O)C1 (stereo not given) | x | 13 | x | x | x
COc1ccc2[nH]cc(C(=O)CCl)c2c1 | 42* | 15 | 1 | x | 46*
COc1ccc(Cl)cc1NS(=O)(=O)c1cccc(C(=O)NCCCN2CCCC2=O)c1 | x | -2 | x | x | x
O=C(Cn1c(-c2ccccc2)noc1=O)Nc1ccc(S(=O)(=O)N2CCOCC2)cc1 | -6 | 32 | 0 | 1 | x
Cc1ccc(S(=O)(=O)/N=c2\sccn2C)cc1 | 1 | -15 | 1 | 2 | x
CCOC(=O)c1cc([N+](=O)[O-])c([N+](=O)[O-])cc1NC(C)=O | 16* | -9 | 1 | 0 | 35*
O=c1[nH]c(Cc2cccc(C(F)(F)F)c2)nc2ccccc12 | x | 23 | x | x | x
Cc1[nH][nH]c(=O)c1C(c1ccc(-c2cccc(C(=O)O)c2)o1)c1c(C)[nH][nH]c1=O | 19* | 88* | 2 | -1 | 12
CCCCn1c(NC(=O)c2ccco2)c(S(=O)(=O)c2ccc(C)cc2)c2nc3ccccc3nc21 | 27* | 100* | -1 | 5 | 8
CC(=O)Nc1ccc2c(c1)OCO2 | 7 | -5 | 1 | 0 | x
COCCN1C(=O)/C(=C2/C(=O)N(CC(=O)Nc3ccccc3Cl)c3ccccc32)SC1=S | x | 0 | x | x | x
COCC(=O)N1CCC(Oc2ccc(C(=O)NCCc3ccncc3)cc2)CC1 | 4 | 5 | 0 | -1 | x
O=C(N/N=C/c1ccc(O)cc1)c1ccncc1 | x | 16 | x | x | x
COCCNS(=O)(=O)c1ccc(C)c(C)c1C | 3 | -5 | 2 | 0 | x
Cc1ccc(CCN2CC(C(=O)NCCCN3CCCCCC3)CC2=O)cc1 (stereo not given) | 21* | -1 | 0 | 0 | 5
COc1ccc(C(=O)O)cc1NC(=S)NC(=O)C(c1ccccc1)c1ccccc1 | x | -2 | x | x | x
O=C(Cn1c(-c2ccccc2)noc1=O)Nc1ccc(N2CCCCCC2)cc1 | 16* | -9 | 0 | -1 | 3
SMILES | p97 ATPase inh | UBC9 SUMO inh | PERK inhibitor | Redox H2O2 prof | p97 inh conf
CC(C)N(C(=O)Nc1ccc2nsnc2c1)C(C)C | 42* | 100* | 1 | 0 | 17*
Cc1cc(=O)n2[nH]c(-c3ccsc3-n3c(C)ccc3C)cc2n1 | 23* | 65* | 1 | x | 12
COc1ccc(NC(=O)c2cc(SC)ccc2Cl)cc1 | 16* | -15 | 0 | 0 | 4
Cc1ccc(CCNC(=O)C2CCN(S(=O)(=O)c3ccc4c(c3)NC(=O)CO4)CC2)cc1 | x | -2 | x | x | x
Oc1ccc(Br)cc1-c1ccnn1-c1ccccc1 | x | 2 | x | x | x
Nc1cc2nn(-c3ccccc3)nc2cc1Cl | 19* | 78* | 2 | -1 | 9
